According to PubChem BioAssay (NCATS):
Records with an inconclusive call do not appear. Where a call stands in place of a potency, no number is given. Activity calls are given as the source filed them. The call rests on the fitted dose curve; in most records, active means well fitted inhibition curve with a large enough effect; inconclusive means small, poorly fitted or top-dose-only effect; inactive means no such curve, though single readings can be large or run the other way.

Assay: Primary qHTS for inhibitors of La Crosse Virus (LACV) - induced cell death in SH-SY5Y cells (AID 1508616);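 further: top concentration of the series differs between compounds; higher means more rescue of cells from virus-induced death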
Conditions: SH-SY5Y LACV cytopathicity rescue, ATP luminescence, 6 d; series mostly up to 4.29 µM
How it was run: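 Protection against LACV-induced cell death is scored in SH-SY5Y cells exposed to compounds and virus (0.01 MOI) for 6 days. Data normalized to virus-infected DMSO wells and virus-free DMSO wells.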
With `CC(=O)c1ccc2c(c1)N(CCCN1CCC(CCO)CC1)c1ccccc1S2` the Potency was “inactive”.
In the case of `CCOC(=O)n1ccn(C)c1=S`, the Potency is reported as “inactive”.
In the case of `CC(=O)OCC(=O)NCCCOc1cccc(CN2CCCCC2)c1`, the Potency is reported as “inactive”.
With `Cc1cc(=O)n(-c2ccccc2)n1C` the Potency was “inactive”.
For `CCN(CC)CCNC(=O)COc1ccc(Cl)cc1`, the Potency was “inactive”.
In the case of `CC(O)C(=O)O` (centres undefined), the Potency is reported as “inactive”.
In the case of `CN(C)CCOc1ccccc1Cc1ccccc1`, the Potency is reported as “inactive”.
In the case of `CCCCCCCCCCCCCCCC[N+](C)(C)CC`, the Potency is reported as “inactive”.
For `CC(C)(CO)[C@@H](O)C(=O)NCCCO`, the Potency was “inactive”.
In the case of `Oc1cc(O)c2c(c1)O[C@H](c1ccc(O)c(O)c1)[C@H](O)C2`, the Potency is reported as “inactive”.
With `CCN1CCN(c2cc3c(cc2F)c(=O)c(C(=O)O)cn3C2CC2)CC1` the Potency was “inactive”.
With `CN(C)CC/C=C1\c2ccccc2Sc2ccc(Cl)cc21` the Potency was “inactive”.
In the case of `CN=C(NC#N)Nc1ccc(C2=NNC(=O)CC2C)cc1` (centres undefined), the Potency is reported as “inactive”.
For `C#C[C@]1(O)CC[C@H]2[C@@H]3CCc4cc(OC5CCCC5)ccc4[C@H]3CC[C@@]21C`, the Potency was “inactive”.
For `O=c1[nH]c(=O)n([C@H]2C[C@H](O)[C@@H](CO)O2)cc1C(F)(F)F`, the Potency was “inactive”.
With `Cc1cc2c(cc1CC(=O)c1sccc1S(=O)(=O)Nc1onc(C)c1Cl)OCO2` the Potency was “inactive”.
In the case of `CC(=O)[C@H]1CC[C@H]2[C@@H]3C[C@H](C)C4=CC(=O)CC[C@]4(C)[C@H]3[C@@H](O)C[C@]12C`, the Potency is reported as “inactive”.
For `CCCC(=O)O[C@]1(C(=O)CO)CC[C@H]2[C@@H]3CCC4=CC(=O)CC[C@]4(C)[C@H]3[C@@H](O)C[C@@]21C`, the Potency was “inactive”.
In the case of `CC(=O)Oc1ccc(C(c2ccc(OC(C)=O)cc2)c2ccccn2)cc1`, the Potency is reported as “inactive”.
